Assay outcomes (PubChem)
MITF inh – MITF inhibitors, primary screen, biochemical, AlphaScreen, human; Microphthalmia-associated transcription factor (Homo sapiens), O75030; AlphaScreen MITF homodimerization, bead proximity signal; inhibition, % at 2.6 µM; hit rate 0.91% among 650,000; AID 1259374, 2018; in the data active means inhibition above about 50%;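 further: 0% = vehicle wells with protein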
TEAD-YAP block – TEAD-YAP interaction inhibition, primary screen, TEAD-YAP interaction inhibitor project, luminescence, HEK-TIYL cells. TEAD-Gal4/YAP UAS-luciferase luminescence. inhibition, % at 9.12 µM. hit rate 1.4% among 640,000; in the data active means inhibition above about 32%;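 further: 0% = median of test compound wells and 100% = reference inhibitor wells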
GPR151 ag – activators of human GPR151, primary screen, cell-based, PathHunter beta-arrestin, luminescence; G-protein coupled receptor 151 (Homo sapiens), Q8TDV0; PathHunter beta-arrestin GPR151 cells; activation, % at 11.2 µM; hit rate 1% among 650,000; in the data active means activation above about 4.9%;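 further: 0% = median of compound wells and 100% = cells with positive control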
Target sequence (Q8TDV0 whole entry, looked up): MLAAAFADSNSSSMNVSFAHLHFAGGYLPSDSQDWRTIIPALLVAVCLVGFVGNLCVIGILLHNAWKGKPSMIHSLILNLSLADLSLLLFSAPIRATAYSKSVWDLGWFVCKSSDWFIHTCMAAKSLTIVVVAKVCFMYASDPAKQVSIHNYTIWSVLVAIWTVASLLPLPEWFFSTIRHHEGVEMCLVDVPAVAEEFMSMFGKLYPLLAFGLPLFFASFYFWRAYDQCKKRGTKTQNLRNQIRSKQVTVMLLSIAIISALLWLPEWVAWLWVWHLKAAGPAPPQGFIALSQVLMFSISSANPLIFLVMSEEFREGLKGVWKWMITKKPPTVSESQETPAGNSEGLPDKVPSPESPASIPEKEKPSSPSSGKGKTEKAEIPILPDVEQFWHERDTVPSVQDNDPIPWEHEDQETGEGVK
FBW7 activator – FBW7 E3 ligase activators, primary screen, biochemical, AlphaScreen, human | F-box/WD repeat-containing protein 7 (Homo sapiens), Q969H0 | AlphaScreen FBW7–phospho-cyclin E peptide binding, activator screen | normalized activity (activation), % at 26.1 µM | hit rate 0.13% among 650,000 | AID 1259310, 2017; in the data active means normalized activity above about 1.9%;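 further: purified mutant Fbw7 with reduced substrate affinity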
* marks the source's active call; other numbers are inactive results; x = not tested or not shown; ! = not confirmed by another sample. A selection: hits, their analogues and other compounds. The true share with any hit is near 3.5%.

SMILES | MITF inh | TEAD-YAP block | GPR151 ag | FBW7 activator
NCCc1cc(O)c(O)cc1O | 114* | -9 | 0 | 0
CCOC(=O)C1C2NC(=S)N(c3ccc(Cl)cc3)C1(C)Oc1ccc(Br)cc12 (centres undefined) | 19 | 54* | 1 | 0
CCOC(=O)C1C2NC(=S)N(c3cccc(Cl)c3)C1(C)Oc1c(Cl)cc(Cl)cc12 (centres undefined) | -10 | 55* | -1 | 0
CC(C)(C)n1cc(C(=O)c2ccc3ccccc3c2O)cn1 | -9 | 50* | 0 | 0
Cn1c(C(=O)O)c(CC(=O)N2CCN(Cc3ccc4c(c3)OCO4)CC2)c2ccccc21 | 1 | -3 | 1 | 0
CC(Cc1ccsc1)NCc1c(C(=O)N2CCCC2)nc2ccccn12 (centres undefined) | 5 | 2 | 0 | 0
O=C1CN=C(c2ccccc2)c2oc3ccc(Br)cc3c2N1 | -1 | 0 | 2 | 0
CN1CC=C(c2noc(CCC(=O)Nc3nc4ccccc4s3)n2)CC1 | 29 | -30 | -1 | 1
CCCCOc1ccc(CN2CCN(CCO)CC2)cc1 | 4 | -9 | -1 | 0
CN1/C(=C/C=C/c2oc3ccccc3[n+]2C)Oc2ccccc21 (tested in a mixture with another compound) | 3 | 79* | 0 | 0
COc1ccc(C2SCC(=O)Nc3c2c(-c2ccccc2)nn3-c2ccccc2)cc1OC (centres undefined) | 19 | 52* | 0 | 1
CCCC1=C(C(=O)OCC)C2(C(=O)Nc3ccccc32)C(C#N)=C(N)O1 (centres undefined) | -8 | 9 | -1 | 0
COc1ccccc1OCCCn1c(C)c(C=O)c2ccccc21 | -11 | 0 | 2 | 0
N=C1c2ccccc2CN1c1ccc2ccccc2c1 | 11 | -65 | -2 | 0
Cc1ccc2c(c1)C1CN(C)CCC1N2C(=O)C1CC1 (centres undefined) | 9 | -3 | 1 | 0
O=C1NC(=O)N(Cc2ccco2)C(=O)/C1=C\c1ccco1 | 31 | -3 | -1 | -1
Fc1ccccc1CN1CCN(Cc2ccc(Cl)cc2)CC1 | 50 | 2 | 1 | 0
COc1cc(OC)c(OC)cc1CN1CCN(CCO)CC1 | -1 | 1 | -1 | 0
CCn1cnc2c(Nc3cccc(Cl)c3)nc(N[C@@H]3CCCC[C@@H]3N)nc21 | -4 | 46* | 2 | 0
C[C@@H]1O[C@@H](O[C@H]2CC[C@]3(C=O)C4CC[C@]5(C)[C@@H](C6=CC(=O)OC6)CC[C@]5(O)C4CC[C@]3(O)C2)[C@H](O)[C@H](O)[C@H]1O (some centres undefined) | -3 | 101* | -1 | 0
N/C(=N/[N+](=O)[O-])N1CCN(S(=O)(=O)N2CCOCC2)CC1 | 10 | -5 | 0 | 0
CC(C)N1CC=C(c2c[nH]c3ccccc23)CC1 | 4 | 37* | 0 | 0
CSc1ccc(/C=C/c2nc3ccccc3c(=O)n2-c2ccc(C)c(Cl)c2)cc1 | -7 | 16 | 0 | 0
CC(=O)O[C@H]1C[C@H](O[C@H]2[C@@H](O)C[C@H](O[C@H]3[C@@H](O)C[C@H](O[C@H]4CC[C@@]5(C)C(CCC6C5C[C@@H](O)[C@]5(C)[C@@H](C7=CC(=O)OC7)CC[C@]65O)C4)O[C@@H]3C)O[C@@H]2C)O[C@H](C)[C@H]1O[C@@H]1O[C@H](CO)[C@@H](O)[C@H](O)[C@H]1O (some centres undefined) | 16 | 100* | 2 | 0
CC1CN=C(NCc2cccnc2)S1 (centres undefined) | -12 | -10 | 0 | 0
SMILES | MITF inh | TEAD-YAP block | GPR151 ag | FBW7 activator
O=C1C=CC(=O)c2c(O)cccc21 | 108* | 2 | 0 | 0
CCN1C(=S)NC2c3cc(Br)cc(OC)c3OC1(C)C2C(=O)OC (centres undefined) | 28 | -2 | 1 | 0
c1ccc(C2=NN(c3ccccc3)N(c3ccccc3)N2)cc1 | -9 | 76* | 4 | 0
CC(C)=CCC[C@]1(C)C=Cc2c(O)c3c(c(CC=C(C)C)c2O1)O[C@]12C(=CC4C[C@@H]1C(C)(C)O[C@@]2(C/C=C(/C)C(=O)O)C4=O)C3=O | 6 | 75* | 1 | 0
CCN1CCN(Cc2ccc(SC)cc2)CC1 | 39 | 4 | 1 | 0
CSc1ccccc1-n1c(=S)[nH]c2ccccc2c1=O | 10 | -6 | -1 | 0
OC(Cc1ccccc1)(c1ccccc1)C1CN2CCC1CC2 (centres undefined) | 6 | 10 | -2 | 1
CC(C)(C#N)O[C@@H]1O[C@H](CO)[C@@H](O)[C@H](O)[C@H]1O | 8 | 4 | -1 | 0
NC(Cc1cc(O)c(O)cc1O)C(=O)O (centres undefined) | 62* | -7 | 0 | 0
Cn1ncnc2c(=O)n(C)c(=O)nc1-2 | 10 | 99* | -7 | 0
O=C(Nc1ccncc1)C(=O)c1cn(Cc2ccc(Cl)cc2)c2ccccc12 | 8 | 45* | -1 | 0
COc1ccc2c(c1)[nH]c1c(C)nccc12 | -9 | 85*! | 0 | 0
CCOC(=O)C1C2NC(=S)N(c3ccc(Br)cc3)C1(C)Oc1ccc(OC)cc12 (centres undefined) | 17 | 63* | -1 | 0
CCN1CCN(Cc2cc(OC)c(O)c(OC)c2)CC1 | 12 | -5 | 0 | 0
CCN1CCN(Cc2ccc(F)c(Br)c2)CC1 | 44 | -2 | 1 | 0
C[C@H]1OC(O[C@H]2[C@@H](O)CC(O[C@H]3[C@@H](O)C[C@H](O[C@H]4CC[C@]5(C)C6CC[C@]7(C)[C@@H](C8=CC(=O)OC8)[C@@H](O)C[C@]7(O)[C@@H]6CC[C@@H]5C4)O[C@@H]3C)O[C@@H]2C)C[C@H](O)C1O (some centres undefined) | 11 | 78* | 3 | 0
O=C1NC(=S)NC(=O)C1=Cc1ccc(OCc2cccc(C(=O)O)c2)cc1 | 5 | 63* | -8 | 0
COc1ccc(O)c(CN2CCN(C)CC2)c1 | 16 | 2 | -2 | 0
CN1C2CCC1/C(=C\c1cccnc1)C(=O)/C2=C/c1cccnc1 | 22 | 53* | 0 | 1
COc1cc(OC)c(OC)cc1CNCCc1ccc(Cl)cc1 | 32 | 7 | 1 | 0
CCN1CCN(c2ccc(NC(=S)NC(C)=O)cc2Cl)CC1 | -11 | 43* | -1 | 0
COc1ccc(N2CCN(Cc3ccc(F)cc3F)CC2)cc1 | 56* | -3 | -2 | 0
C=CCN1C(=O)/C(=C/c2ccco2)C(=O)NC1=S | 77* | 8 | -1 | -1
